Test results taken from PubChem BioAssay (NCATS).
Records with an inconclusive call do not appear. Where a call stands in place of a potency, no number is given. Calls of active or inactive are those of the source. The call rests on the fitted dose curve; in most records, active means well fitted cell-killing curve with a large enough effect; inconclusive means small, poorly fitted or top-dose-only effect; inactive means flat fitted curve, though single readings scatter.
Potency means the concentration at half of the fitted maximal effect.

Assay: Cellular viability qHTS for adrenocortical cancer (ACC) cell line NCI-H295R (AID 1963990); further: nearly all actives have a fitted effect of over 60% in size
Conditions: CellTiter-Glo ATP luminescence, 48 h; series mostly up to 46.1 µM
Outline: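 Readout: CellTiter-Glo luminescence, 20 min RT. Exposure: 48 h, 37C/5% CO2. Cells: NCI-H295R, ITS-DMEM serum-free. Range: up to 46 uM. Analysis: 4PL fit, IC50 plus efficacy.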
In the case of `O=C(Cc1ccccc1)Nc1nnc(CCSCCc2nnc(NC(=O)Cc3ccccc3)s2)s1`, the Potency is reported as “inactive”.
With `O=C(NO)c1cnc(NC2(c3cccc(F)c3)CCCCC2)nc1` the Potency was 3.16 µM (active).
For `CN1CCN(C2=Nc3cc(F)ccc3Cc3ccccc32)CC1`, the Potency was “inactive”.
In the case of `Nc1nc2ccccc2n1Cc1ccc(F)cc1`, the Potency is reported as “inactive”.
For `Cc1c(Cl)cccc1S(=O)(=O)Nc1nc(CCN2CCOCC2=O)cs1`, the Potency was “inactive”.
With `CCC(=O)Oc1ccc2c(c1)CC[C@@H]1[C@@H]2CC[C@@]2(C)[C@H]1C[C@@H](OC(=O)CC)[C@@H]2OC(=O)CC` the Potency was “inactive”.
For `COc1ccc(/C=C/C(=O)c2ccc(OC)cc2OC)cc1`, the Potency was 9.2 µM (active).
For `C=C[C@@H]1CN2CCC1C[C@H]2[C@H](O)c1ccnc2ccc(OC)cc12` (stereo not given in full), the Potency was “inactive”.
For `OCCN1CCN(CCCN2c3ccccc3C=Cc3ccccc32)CC1`, the Potency was “inactive”.
In the case of `CCCSS/C(CCO)=C(\C)N(C=O)Cc1cnc(C)nc1N`, the Potency is reported as 9.2 µM (active).
For `CN(C(=O)CCCOc1ccc2[nH]c(=O)ccc2c1)C1CCCCC1`, the Potency was “inactive”.
In the case of `OC(CCN1CCCCC1)(c1ccccc1)C1CCCCC1` (stereo not given), the Potency is reported as 4.61 µM (active).
For `C[C@H]1CN(C2COC2)CCN1c1ccc(Nc2cc(-c3ccnc(N4CCn5c(cc6c5CC(C)(C)C6)C4=O)c3CO)cn(C)c2=O)nc1`, the Potency was “inactive”.
In the case of `CC1(COc2ccc(CC3SC(=O)NC3=O)cc2)CCCCC1` (stereo not given), the Potency is reported as 16.4 µM (active).
With `Cc1c2oc3c(C)ccc(C(=O)N[C@@H]4C(=O)N[C@H](C(C)C)C(=O)N5CCC[C@H]5C(=O)N(C)CC(=O)N(C)[C@@H](C(C)C)C(=O)O[C@@H]4C)c3nc-2c(C(=O)N[C@@H]2C(=O)N[C@H](C(C)C)C(=O)N3CCC[C@H]3C(=O)N(C)CC(=O)N(C)[C@@H](C(C)C)C(=O)O[C@@H]2C)c(N)c1=O` the Potency was 0.0517 µM (active).
